# In PubChem BioAssay AID504332 (National Center for Advancing Translational Sciences (NCATS), 2011):
# Out of some 350,000 compounds screened, about 31,000 (8.9%) were called active. Inconclusive results (about 15%) are left out. Calls follow the shape of the dose curve; as a rule, active = well fitted inhibition curve with a large enough effect; inconclusive = small, poorly fitted or top-dose-only effect; inactive = no such curve, though single readings can be large or run the other way. What follows is part of a selection rich in actives, with near analogues and random picks from the rest.
# Molecular target: Histone-lysine N-methyltransferase EHMT2 (Homo sapiens) (UniProt Q96KQ7)
# Assay: qHTS Assay for Inhibitors of Histone Lysine Methyltransferase G9a; also: nearly all actives have a fitted effect of over 75% in size
# Conditions: G9a H3K9 monomethylation, AlphaScreen, 2 h; series mostly up to 59 µM; activity, negative = inhibition: at the top concentration
# Excerpt: Methylated lysines, on the N-terminal tails of histone proteins serve as epigenetic markers to recruit factors that can then modify local chromatin structure to lead to functional consequences. G9a and other members of the SUV39 family of the SET domain-containing superfamily of histone lysine methyltransferases (HMT) have been identified to specifically methylate Lys9 of histone H3 (H3K9). G9a catalyzes the mono- and di-methylation of H3K9 in mammalian euchromatic regions, where the resulting H3K9me2 is indicative of transcriptional repression. […] The inhibition of G9a will result in transcriptional activation and work synergistically with DNA methyltransferase and histone deacetylase inhibitors, to kill cancer cells. This qHTS assay for identification of G9a inhibitors is a chemiluminescence based AlphaScreen (PerkinElmer). Methylation of biotinylated-histone peptide is measured through specific antibody-based detection, in conjunction with streptavidin-coated donor and anti-IgG antibody-coated acceptor beads. The method is particularly well suited for detection of inhibitors acting by the desired histone peptide competitive mechanism and is applicable to testing other HMTs. Although AlphaScreen has significant advantages with its utility in a variety of epigenetic target assays, the primary screening data provided in this deposition should be used with caution due to the prevalence of screening artifacts. An AlphaScreen counterscreen is highly recommended to be run against any putative actives to eliminate non specific artifacts. Alternatively, one can use other AlphaScreen assays in PubChem to filter out promiscuous hits. Quinn et al. A chemiluminescence-based method for identification of histone lysine methyltransferase inhibitors. Mol Biosyst 6(5): 782-8. 2010. PMID: 20567762 [2] Baell,Holloway. New substructure filters for removal of pan assay interference compounds (PAINS) from screening libraries and for their exclusion in bioassays. J Med Chem. 53(7):2719-40. 2010. PMID: 20131845 NIH Molecular Libraries Probe Production Network [MLPCN] NIH Chemical Genomics Center [NCGC] Structural Genomics Consortium (SGC) NIH Grant: 5U54 MH084681-02
# To each well of a 1,536w plate, 2ul of HMT enzyme (final 20nM) were added, using a nanoliter dispenser. The G9a- and GLP-inhibitor BIX-01294 (CID: 25150857) are used as an intraplate control, with a 16-point titration in duplicate. A Kalypsys pin-tool transferred 23nl of library compound solution in DMSO to each well. Following a 15 min incubation of enzyme with compounds at room temperature, 1ul mixture of b-H3K9 peptide substrate (final 500nM) and SAM cofactor (final 20uM) were added. Reactions were allowed to proceed at room temperature for 2 hours. Methylated b-H3K9 peptide product was detected with 0.5 ug/mL rabbit polyclonal anti-monomethyl histone H3K9 antibody (Abcam Inc., Cambridge, MA) and 20 ug/mL each streptavidin-coated donor and anti-rabbit IgG acceptor AlphaScreen beads. Antibody and beads were added in a 1ul dispense, for a final volume of 4ul, and plates were incubated, protected from the light, for 10 min at room temperature. Microplates were then read on an EnVision multilabel plate reader using the 1,536 plate HTS AlphaScreen aperture (excitation time 80 ms, measurement time 240 ms).
# % is scaled to controls: 0 for no effect and ±100 for the full control effect; potency is read from the fitted curve at half-maximal effect.
# Histone-lysine N-methyltransferase EHMT2 (Homo sapiens), sequence (Q96KQ7 913-1193 limits assumed): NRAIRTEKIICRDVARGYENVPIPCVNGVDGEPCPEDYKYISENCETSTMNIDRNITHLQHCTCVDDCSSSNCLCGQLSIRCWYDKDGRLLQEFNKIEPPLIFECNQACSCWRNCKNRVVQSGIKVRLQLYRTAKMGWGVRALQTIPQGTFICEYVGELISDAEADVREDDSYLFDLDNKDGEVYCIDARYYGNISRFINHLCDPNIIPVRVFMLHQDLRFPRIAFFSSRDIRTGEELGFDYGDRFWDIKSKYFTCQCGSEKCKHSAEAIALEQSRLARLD
Structure (SMILES),"activity, negative = inhibition",Potency
Cc1cc(NC(=O)Cn2nc(C(F)(F)F)c3c2CCCC3)no1,2.94% (inactive),–
Cc1ccc(C)c2[nH]c(=O)c(CN(Cc3cccnc3)C(=S)NCc3ccco3)cc12,–,50.1 µM (active)
CCc1ccccc1NC(=O)CSc1nnc([C@@H](NC(=O)OC(C)(C)C)C(C)C)o1,10.1% [at 2.33 µM] (inactive),–
CCCc1c(C(=O)N/N=C(\C)CCc2ccc(OC)cc2)nnn1-c1nonc1N,20.9% [at 102 µM] (inactive),–
O=S(=O)(NCCc1ccccn1)c1cc(Cl)cc(Cl)c1O,22.1% [at 2.33 µM] (inactive),–
Cc1nc2c(c(C)nn2-c2ccccc2)c(C)c1CCC(=O)NCCc1ccc(Cl)cc1,13.2% (inactive),–
O=S(=O)(c1ccc(Cl)cc1)c1nc(-c2ccco2)oc1N1CCCCC1,32.5% [at 12.7 µM] (inactive),–
CC1(C(=O)NNC(=S)NCC2CCCO2)CC1(Cl)Cl (stereo not drawn),55.8% [at 102 µM] (inactive),–
CCCCn1c(N)c(N(CC(C)C)C(=O)CSc2ccc([N+](=O)[O-])cc2)c(=O)[nH]c1=O,–,50.1 µM (active)
COc1ccc(Cn2c(=O)c3oc4ccccc4c3n(CC(=O)Nc3ccc(F)cc3F)c2=O)cc1,2.4% (inactive),–
O=C(Cn1cc(C(F)(F)F)ccc1=O)N/N=C/c1ccc(Cl)cc1Cl,1.22% (inactive),–
Fc1ccc(OCc2nn3c(Cn4nnc5ccccc54)nnc3s2)cc1,–,11.2 µM (active)
COC(=O)[C@@]12CCCN1[C@H](c1ccc(-c3ccc(F)cc3)c(OC)c1)[C@H]1C(=O)N(C)C(=O)[C@H]12,17.2% [at 2.33 µM] (inactive),–
CCOc1ccc(S(=O)(=O)NCCC(=O)NCC2CCCO2)cc1 (stereo not drawn),28.8% [at 12.7 µM] (inactive),–
FC(F)(F)c1cc(Nc2nc3ccccc3c3nncn23)ccc1Cl,21.7% (inactive),–
CCCCCCCNC(=O)C1(CC2CC(c3cccc(Br)c3)=NO2)CCN(C(=O)c2cc(OCC)c(OCC)c(OCC)c2)CC1 (stereo not drawn),-31.9% [at 2.33 µM] (inactive),–
COc1cccc(NC(=O)CN2CCN(c3nc(-c4cccc(OC)c4)cs3)CC2)c1,–,10 µM (active)
CCN(CC)S(=O)(=O)c1ccc(N2CCCC2)c(NS(=O)(=O)c2cccs2)c1,–,28.2 µM (active)
COc1ccc(S(=O)(=O)NCCc2c[nH]c3ccccc23)cc1OC,-7.41% [at 102 µM] (inactive),–
Cc1c(Cl)cccc1NC(=O)C1CCCN(c2ncnc3onc(C)c23)C1 (stereo not drawn),-4.63% (inactive),–
COc1cc(OC)cc(-c2c(-c3cccs3)c3cc(-c4ccc(OC)nc4)ccc3n2C)c1,0.323% [at 0.501 µM] (inactive),–
O=C(CN1CCCSc2ccccc21)N1CCN(S(=O)(=O)c2ccccc2)CC1,–,56.2 µM (active)
CCOc1ccc(CCNC(=O)COC(=O)c2ccc(F)c(S(=O)(=O)N3CCOCC3)c2)cc1OCC,-4.3% [at 0.501 µM] (inactive),–
Cc1ccc(S(=O)(=O)NCCC(=O)NNC(=O)C2COc3ccccc3O2)cc1 (stereo not drawn),3.72% (inactive),–

Structure (SMILES),"activity, negative = inhibition",Potency
Cc1ccc(C(=O)Nc2cccc3ncccc23)cc1[N+](=O)[O-],35.3% [at 12.7 µM] (inactive),–
CC(CCCc1ccccc1)NC(=O)c1nn(-c2ccc(Cl)cc2)nc1CO (stereo not drawn),0.317% (inactive),–
Cc1cccc(NC(=O)c2sc(-c3ccccc3)nc2-c2ccc([N+](=O)[O-])cc2)c1,-11.3% (inactive),–
Cc1nn(-c2ccccc2)c(C)c1C(=O)OCC(=O)NC(=O)NC1CCCCC1,14.9% (inactive),–
Fc1ccc(-c2nn(-c3ccccc3Cl)c3c2cnc2ccccc23)cc1,8% (inactive),–
CCCCNC(=O)c1cc(-c2ccc(Cl)c(Cl)c2)on1,8.77% (inactive),–
COC(=O)[C@H](Cc1ccccc1)NC(=O)N1CC(C)OC(C)C1 (stereo partly drawn),10.9% [at 102 µM] (inactive),–
O=C(COC(=O)c1ccc2ncsc2c1)Nc1ccc(Cl)cc1,-43.9% [at 12.7 µM] (inactive),–
O=C(COC(=O)Cc1ccccc1F)NCCc1ccccc1,-6.48% [at 2.33 µM] (inactive),–
CSc1ccc(C2C(C(=O)Nc3ccccc3)=C(C)Nc3nc4ccccc4n32)cc1 (stereo not drawn),-23.8% (inactive),–
Cn1c(=O)c2c(nc(NCCc3ccccc3)n2Cc2ccccc2Br)n(C)c1=O,-0.776% (inactive),–
Cc1ccc(C)c(NC(=O)COC(=O)CSc2ccccc2)c1,0.0476% [at 12.7 µM] (inactive),–
COc1ccc(OC)c(CNC(=O)c2c3c(nc4ccccc24)C(=O)N(C2CCCCC2)C3)c1,8.12% (inactive),–
Cc1ccc(NC(=O)C(=O)NCC(c2cccnc2)N2CCOCC2)cc1 (stereo not drawn),8.4% (inactive),–
CC1CCC(NC(=O)C2c3ccccc3C(=O)N2Cc2ccc3c(c2)OCO3)CC1 (stereo not drawn),7.92% [at 102 µM] (inactive),–
CCc1cccc(NC(=O)c2cnc(N3CCOCC3)c3ccccc23)c1,12.6% (inactive),–
CCSc1nc(O)c(C(c2cccc(OC)c2)c2c(O)nc(SCC)[nH]c2=O)c(=O)[nH]1,–,70.8 µM (active)
COc1ccc(CN2CCCC(CNC(=O)c3ccc(F)cc3)C2)cc1OC (stereo not drawn),31.5% [at 102 µM] (inactive),–
CCNC(=S)Nc1ccc(OC(F)(F)F)cc1,13.3% [at 102 µM] (inactive),–
COc1cc([N+](=O)[O-])cc([N+](=O)[O-])c1NC(=O)N1CCOCC1,–,50.1 µM (active)
CCOc1ccc(C(=O)NCC(=O)N2CCCCCCC2)cc1OCC,8% [at 0.501 µM] (inactive),–
Cc1nc(-c2ccc(F)cc2)c(CC(=O)Nc2cccc(S(=O)(=O)N3CCOCC3)c2)s1,9.73% [at 0.501 µM] (inactive),–
O=C(COC(=O)C1(c2ccc(F)cc2)CCCC1)N1CCNC1=O,19.8% [at 12.7 µM] (inactive),–
CCn1c(SC)nc(O)c(C(c2ccc(OC)c(O)c2)c2c(O)nc(SC)n(CC)c2=O)c1=O,–,10 µM (active)
